Screens from PubChem BioAssay.
Hits are enriched below; roughly 2.1% of the tested compounds scored in any of these assays.
HIV Env fusion – inhibitors of HIV Env-mediated cell fusion | 1.1% of 360,000 active | HeLa-JRFL Env/CEM21 cell fusion, luciferase | inhibition, % at 12.3 µM;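 active = mean replicate inhibition score of at least 50 and every replicate individually at or above 50; inconclusive = only one of the two criteria met; inactive = mean below 50 and not all replicates reaching 50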
COUP-TFII inh – blocks human COUP-TFII nuclear receptor | P24468 | HEK293T NGFI-A luciferase reporter, luminescence | inhibition, % at 8.6 µM | 0.7% of 370,000 active | AID 686940;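 active = inhibition above a per-plate cutoff, mean inhibition of test wells between control levels plus 3 SD, cut at about 38% in these data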;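 note: cells cotransfected with COUP-TFII expression vector driving the NGFI-A reporter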
GalR3 antagonist – antagonists of human GalR3. HEK293 GalR3-CNG cAMP membrane potential fluorescence; galR3 body fused to GalR1 C-terminus. inhibition, % at 3 µM. 0.44% of 360,000 active. AID 651719;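 active = inhibition above the screen-wide average plus 3 SD, cut at about 13% in these data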;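 note: forskolin and galanin both at EC90 stimulate the cells; cAMP rise reported by CNG channel membrane potential dye signal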
Target sequence (O60755 1-299 limits assumed): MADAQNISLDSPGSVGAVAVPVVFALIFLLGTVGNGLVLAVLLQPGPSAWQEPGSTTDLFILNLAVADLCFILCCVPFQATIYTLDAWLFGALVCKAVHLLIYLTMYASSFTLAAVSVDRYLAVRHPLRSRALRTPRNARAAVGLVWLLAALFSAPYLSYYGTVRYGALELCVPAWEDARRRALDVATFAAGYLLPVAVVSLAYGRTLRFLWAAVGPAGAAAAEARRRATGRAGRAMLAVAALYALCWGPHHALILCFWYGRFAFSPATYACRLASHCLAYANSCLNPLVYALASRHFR
aDG glyco act – increases alpha dystroglycan glycosylation; activation, % at 10 µM; 0.22% of 360,000 active; Pro5-aDG cells, alpha-DG glycosylation AlphaScreen (IIH6); 0% Pro5, 100% B10-LARGE cell signal;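 active = activation of at least 8% versus controls, or a plate z-score of at least 8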;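 note: Pro5 are CHO cells carrying HIG-tagged alpha-DG that lacks glycosylation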
Gli-Sufu antag – blocks Gli-Sufu signaling in a luciferase reporter. 0.74% of 340,000 active. AID 588413. inhibition, % at 5 µM. Sufu-KO-LIGHT fibroblasts, Gli luciferase reporter luminescence;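 active = inhibition above about 55%, limit read from the data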
Gal4-VP16 ctr – inhibits VP16 reporter, flagging COUP-TFII antagonist hits; HEK293 Gal4-VP16 luciferase reporter, luminescence; 25% of 2,500 active; shares compounds with COUP-TFII inh; inhibition, % at 8.5 µM; in the data active = inhibition above about 13%
COUP-TFII conf – COUP-TFII (NR2F2) inhibition, confirmation assay; shares compounds with COUP-TFII inh; HEK293 NGFI-A luciferase reporter, luminescence; inhibition, % at 8.5 µM; 45% of 2,500 active; AID 687008;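 active = mean inhibition over three repeats above a set limit taken from the earlier primary screen, cut at about 38% in these data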
Hits are given with their value; i = inactive; ? = inconclusive; nt = no result given.

SMILES	HIV Env fusion	COUP-TFII inh	GalR3 antagonist	aDG glyco act	Gli-Sufu antag	Gal4-VP16 ctr	COUP-TFII conf
CCC(Sc1nc(=O)cc(N)n1-c1cccc(C)c1)C(=O)Nc1cc(C)on1 (configuration not stated)	nt	43.0	i	i	i	i	i
Cc1ccc(-c2[nH]c3ccccc3c2SCCNC(=O)c2ccc(S(=O)(=O)N3CCOCC3)cc2)cc1	i	47	nt	i	i	i	i
c1ccc(OC2CCN(c3ncnc4sccc34)CC2)cc1	nt	64	nt	nt	nt	i	49
CC(=O)N1C[C@H]2CON(C)[C@H]2C[C@H]1c1cccc(-c2ccccc2C)c1	i	78.4	i	i	i	i	i
COCC#Cc1cnc2c(c1)C(=O)N([C@@H](C)CO)C[C@H](C)[C@@H](CN(C)C(=O)C1CCCCC1)O2	i	nt	nt	nt	nt	nt	nt
Cc1ccc(S(=O)(=O)N(C)c2ccc(C(=O)N3CCN(Cc4ccc5c(c4)OCO5)CC3)cc2)cc1	83	56	i	i	i	i	39
Cc1csc2ncnc(N3CCN(C(=O)Nc4ccc(OC(F)(F)F)cc4)CC3)c12	i	39	i	i	i	i	i
O=S(=O)(c1ccccc1C(F)(F)F)N1CCN(c2ncnc3sccc23)CC1	nt	i	i	i	i	nt	nt
COc1ccc(S(=O)(=O)Nc2ccc3c(c2)C(=O)N([C@H](C)CO)C[C@@H](C)[C@H](CN(C)S(=O)(=O)c2cccs2)O3)cc1	i	nt	nt	nt	nt	nt	nt
CN(C)c1cccc(NC2=CC(=[N+]3CCOCC3)CC(C)(C)C2)c1	i	i	i	i	i	nt	nt
Cn1cnc(CCNC(=O)C[C@@H]2CC[C@@H]3[C@H](COC[C@H](O)CN3C(=O)C3CCCC3)O2)c1	i	nt	nt	nt	nt	nt	nt
COc1ccc(CN(C)C[C@@H]2OCCCC[C@@H](C)Oc3ccc(NS(=O)(=O)c4c(C)noc4C)cc3C(=O)N([C@H](C)CO)C[C@H]2C)cc1	i	nt	nt	nt	nt	nt	nt
COCCn1c(C)cc(C2=NNC(=NC3CC3)SC2)c1C	57.1	93.9	i	i	90.7	89.2	109.4
O=c1cccc2c1c1cc[nH]c3ccc(=O)n2c31	nt	45.5	i	i	i	i	i
CN(C)S(=O)(=O)N1CCc2ccc(NC(=O)c3ccc(C(F)(F)F)cc3)cc2C1	i	56.0	i	i	i	i	i
Nc1ccc(Oc2ccccc2-c2ccccc2)cc1	i	78	i	i	i	77	73
COc1ccccc1C(=O)Nc1nc2ccccc2[nH]1	72.9	98.4	i	i	74.8	86.7	99.5
O=C(C[C@H]1C=C[C@@H](NC(=O)C2CCOCC2)[C@H](CO)O1)Nc1ccc(-c2ccccc2)cc1	i	nt	nt	nt	nt	nt	nt
O=C(N/N=C/c1ccc[nH]1)c1ccc(COc2cccc3cccnc23)cc1	71	73	i	i	i	39	89
O=C1CC(c2ccc3c(c2)OCCO3)Oc2ccc([N+](=O)[O-])cc21 (configuration not stated)	i	42	i	i	i	20	67
C[C@H]1CN([C@@H](C)CO)C(=O)Cc2cc(NC(=O)Nc3ccc(F)cc3)ccc2O[C@@H]1CN(C)Cc1ccc(Oc2ccccc2)cc1	i	nt	nt	nt	nt	nt	nt
O=C(Nc1ccccc1)N[C@@H]1CC[C@@H](CCNS(=O)(=O)c2cccc(F)c2)O[C@H]1CO	i	nt	nt	nt	nt	nt	nt
COc1ccccc1S(=O)(=O)N[C@@H]1C=C[C@H](CC(=O)NCc2cccc(F)c2)O[C@@H]1CO	i	nt	nt	nt	nt	nt	nt
Cc1cccc(NC(=O)CSc2nc3ccccc3c(=O)n2C)c1	i	41	i	i	i	i	i
CCc1c(-c2ccccc2OC)ncn1Cc1cccc(-c2ccccc2)c1	i	51.3	i	i	nt	i	i
SMILES	HIV Env fusion	COUP-TFII inh	GalR3 antagonist	aDG glyco act	Gli-Sufu antag	Gal4-VP16 ctr	COUP-TFII conf
CCC(=O)N(C)C[C@H]1Oc2ncc(/C=C/c3ccccc3)cc2C(=O)N([C@@H](C)CO)C[C@@H]1C	i	nt	nt	nt	nt	nt	nt
Cc1c(NC(=O)COC(=O)C23CC4CC(CC(O)(C4)C2)C3)c(=O)n(-c2ccccc2)n1C	i	45	i	i	i	i	i
Cc1c(/C(O)=C2\C(=O)C(=O)N(CCCN(C)C)C2c2ccco2)cnn1-c1ccccc1 (configuration not stated)	i	49	i	i	i	i	i
CCCCN(C(=O)CCC(=O)O)C1CC(=O)N(c2ccc(OCCC)cc2)C1=O (configuration not stated)	nt	i	i	i	i	nt	nt
COc1ccc2sc(N(CCCN(C)C)C(=O)c3nc4ccccc4s3)nc2c1	i	i	i	i	i	nt	nt
FC(F)(F)c1cc(-c2ccco2)nc(-n2cnc3ccccc32)n1	i	i	i	i	i	nt	nt
COc1ccc(-c2[nH]c3ccccc3c2SCCNC(=O)c2ccccc2)cc1	nt	i	nt	i	i	nt	nt
COc1ccc(NC(=O)Nc2ccc3c(c2)C(=O)N([C@H](C)CO)C[C@@H](C)[C@H](CN(C)C)OCCCC[C@@H](C)O3)cc1	i	nt	nt	nt	nt	nt	nt
COc1ccc(-n2cc(-c3ccc(C)cc3)[n+]3c2SCC3)cc1	118	66	i	i	nt	i	64
COc1cccc(CN2C(=O)C(C)N(C(=O)c3ccccc3)c3ccccc32)c1 (configuration not stated)	i	54	i	i	i	i	i
C#CCN(C[C@@H]1[C@@H](OC(=O)Nc2cccs2)[C@@H](OC(=O)Nc2cccs2)Cn2c(=O)ccc(=O)n21)S(=O)(=O)c1ccc(C)cc1	nt	76	i	i	nt	25	43
CCOCC(=O)NC1CCc2cc(OC(=O)COCC)c(OC)c(OC)c2-c2ccc(SC)c(=O)cc21 (configuration not stated)	i	i	i	i	i	nt	nt
CN(C)C(=O)c1cccc(-c2cnc3c(NC=O)cc(-c4cccc(C(F)(F)F)c4)cn23)c1	56	46	i	i	nt	i	i
Cc1cc(C(=O)CSc2nnc(-c3cccc(F)c3)n2N)c(C)n1Cc1ccc2c(c1)OCO2	?	43.7	i	i	i	i	i
C[C@H]1CN([C@@H](C)CO)C(=O)c2cc(-c3cccc(F)c3)cnc2O[C@H]1CN(C)Cc1cccc(F)c1	i	nt	nt	nt	nt	nt	nt
CCCS(=O)(=O)c1cnc(C2COc3ccccc3O2)nc1N (configuration not stated)	i	72	i	i	i	42	79
C=C1CC2(CC(c3ccccc3)OC(c3ccccc3)C2)OC1=O (configuration not stated)	i	46.3	i	i	i	i	i
Cc1ccc(C(=O)Nc2cnc3ccccc3c2)cc1	93.8	71.2	i	i	i	24.2	48.2
O=C(N/N=C/c1ccc(O)c(O)c1)c1cccc(S(=O)(=O)N2CCCCC2)c1	i	i	i	i	i	nt	nt
C#CCN(C[C@@H]1[C@@H](OC(=O)NCc2ccccc2F)[C@@H](OC(=O)NCc2ccccc2F)Cn2c(=O)ccc(=O)n21)S(=O)(=O)c1ccc(C)cc1	i	63	i	i	nt	23	i
O=C(C[C@H]1CC[C@@H]2[C@H](COC[C@H](O)CN2CCC(F)(F)F)O1)NCC1CCCCC1	i	nt	nt	nt	nt	nt	nt
